Source: PubChem
This is a sample that favours compounds with a hit; in the whole collection about 10% have one here.
LMNA splice mod: changes lamin A minigene splicing in HeLa cells; 0.01% of 200,000 active; Potency, µM (series often up to 46.1 µM), actives largely listed as inhibitors; AID 1487; HeLa LMNA splicing GFP/RFP minigene ratio, 48 h; active means well fitted inhibition curve with a large enough effect in the signal ratio, with a control signal flat, not every such curve was filed as active; inconclusive means small, poorly fitted or top-dose-only effect, or effect the other way, or a change in a side signal; the % refers to the signal ratio
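S3 HeLa cells stably expressing lamin A-EGFP splicing minigene plus DsRed2, 600 cells/well, 48 h compound exposure at 37C. Laser-scanning cytometry; analysed as GFP (500-530 nm)/RFP (575-640 nm) total intensity ratio; 0.5% DMSO vehicle.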
ALOX12 inhib: blocks human 12-lipoxygenase activity; Potency, µM (top dose mostly 57.1 µM), hits mostly inhibitors; 0.12% of 150,000 active; purified 12-hLO, xylenol orange hydroperoxide absorbance; active means well fitted inhibition curve with a large enough effect; inconclusive means small, poorly fitted or top-dose-only effect; further: nearly all actives have a fitted effect of over 55% in size
Target sequence (P18054 whole entry, looked up): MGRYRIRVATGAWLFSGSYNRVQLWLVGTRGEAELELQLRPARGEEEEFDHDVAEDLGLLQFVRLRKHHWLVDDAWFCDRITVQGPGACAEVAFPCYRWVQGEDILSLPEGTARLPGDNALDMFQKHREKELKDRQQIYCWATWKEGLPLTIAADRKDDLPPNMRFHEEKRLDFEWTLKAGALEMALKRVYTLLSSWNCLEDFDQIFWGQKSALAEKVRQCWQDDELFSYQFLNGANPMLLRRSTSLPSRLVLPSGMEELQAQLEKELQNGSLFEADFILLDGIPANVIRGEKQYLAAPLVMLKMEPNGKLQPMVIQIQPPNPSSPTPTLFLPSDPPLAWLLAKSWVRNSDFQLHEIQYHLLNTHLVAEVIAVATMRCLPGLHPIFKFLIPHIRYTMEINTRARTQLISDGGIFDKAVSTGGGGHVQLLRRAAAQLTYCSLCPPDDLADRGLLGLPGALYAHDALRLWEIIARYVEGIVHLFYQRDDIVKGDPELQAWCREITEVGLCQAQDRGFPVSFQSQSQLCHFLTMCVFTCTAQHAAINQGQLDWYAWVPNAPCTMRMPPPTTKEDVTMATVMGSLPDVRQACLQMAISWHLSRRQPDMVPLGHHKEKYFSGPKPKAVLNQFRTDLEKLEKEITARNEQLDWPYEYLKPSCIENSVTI
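150 nM 12hLO, 25 mM Hepes pH 7.0 + 0.01% Triton X-100; cpd preinc 15 min RT; 40 uM arachidonic acid, 30 min RT; Fe-XO 30 min; A573/A405 ratio as read-out.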
PNC assembly inh: inhibitors of perinucleolar compartment assembly; PC3M PTB-GFP, PNC prevalence imaging, 16 h; active compounds read low; activity change (PNC), negative = inhibition, % at 10 µM; 3.1% of 140,000 active; AID 2417;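 active means readout at or below -70, meaning at least 70% loss of cells showing the perinucleolar compartment, a nuclear body marking cancer cells; inconclusive means readout between -30 and a set limit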
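PC3M cells stably expressing PTB-GFP, 750–1000 cells/well, treated 16 h at 37 °C with compound (23 nl of library stock), in duplicate. After paraformaldehyde fixation and Hoechst stain, imaged at 20x; PNC prevalence scored by image analysis.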
HPGD block: inhibitors of human 15-hydroxyprostaglandin dehydrogenase (HPGD) | P15428 | purified HPGD, NADH fluorescence kinetic, PGE2 substrate | Potency, µM, usual class: inhibitors | 4.3% of 150,000 active | AID 894
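20 nM HPGD preincubated 15 min at room temperature with compound in 50 mM Tris-HCl pH 8, 0.01% Tween 20. Started with 1 mM NAD+ and 30 uM prostaglandin E2; NADH fluorescence (360/450 nm) read 5 times over 30-s intervals, last minus first.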
ALDH1A1 inh: blocks purified human ALDH1A1 activity | 7.3% of 220,000 active | Potency, µM (highest dose often 75.3 µM), hits mostly inhibitors | Purified ALDH1A1, NADH fluorescence, propionaldehyde substrate | P00352
Large screens that a line does not name were inactive. Unless noted, the call rests on the fitted dose curve; in most records, active means well fitted inhibition curve with a large enough effect (not every such curve was filed as active); inconclusive means small, poorly fitted or top-dose-only effect, or another doubt; inactive means no such curve, though single readings can be large or run the other way.

COc1ccc2c(c1)CC1(CN2C)C(=O)NC(=O)N(c2ccc(C)cc2)C1=O (stereo unspecified)	ALDH1A1 inh inconclusive
O=C(CNC(=O)c1ccc(Br)cc1)NCC(=O)OCC(=O)c1ccc([N+](=O)[O-])cc1	ALDH1A1 inh 1µM
CN1C(=O)C(Cc2ccc3c(c2)OCO3)C(=O)N(C)C1=O	ALDH1A1 inh 23.8µM
O=C1NC(=O)N(Cc2ccccc2)C(=O)/C1=C/c1cnc(-c2ccccc2)nc1	none (no result: LMNA splice mod, ALOX12 inhib, PNC assembly inh, HPGD block)
Cc1c([C@@H](C)[C@H]2NC[C@H](C)C[C@@H]2O)ccc2c1C[C@@H]1[C@H]2CC=C2C[C@@H](O)CC[C@@]21C	none (no result: LMNA splice mod, PNC assembly inh, HPGD block, ALDH1A1 inh)
CCCCN1C(=O)NC(=O)/C(=C/c2cnc(SC)nc2)C1=O	HPGD block 20µM
COC(=O)[C@]1(C)CC[C@@]2(C)CC[C@@]3(C)C4=CC=C5C(=CC(=O)C(O)=C5C)[C@@]4(C)CC[C@@]3(C)C2C1 (stereo partly specified)	ALOX12 inhib inconclusive, HPGD block 20µM (no result: LMNA splice mod, PNC assembly inh)
Cc1ccc(-c2cn3c(=S)[nH]nc3s2)cc1	LMNA splice mod inconclusive, ALOX12 inhib inconclusive, HPGD block 28.2µM, ALDH1A1 inh inconclusive
CNC(=O)O/N=C/C(C)(C)S(C)=O (stereo unspecified)	ALDH1A1 inh 28µM (no result: LMNA splice mod, PNC assembly inh)
c1ccc(N2CCC3(CCNCC3)CC2)nc1	HPGD block inconclusive, ALDH1A1 inh inconclusive (no result: LMNA splice mod, PNC assembly inh)
CCC1/C=C/C=CCC(C)C(O)[C@@](C)(O)C(=O)C(C)C(O)C(C)C(=O)C(C)C(O)C(C)C=CC(=O)O[C@H]2C(C)C(CC1)O[C@]1(CCC(C)C(CC(C)O)O1)C2C (stereo partly specified)	LMNA splice mod inconclusive (no result: PNC assembly inh)
COC(=O)c1c(C)ccc2c(O)c3c(cc12)C(=O)c1c2c(cc(O)c1C3=O)[C@@]1(C)O[C@@](C)(O2)[C@@H](O)[C@H](N(C)C)[C@H]1O	HPGD block inconclusive, ALDH1A1 inh inconclusive (no result: LMNA splice mod, PNC assembly inh)
CC(C)c1ccc(N2C(=O)NC(=O)/C(=C/c3cnc(-c4ccccc4)nc3)C2=O)cc1	HPGD block 13µM, ALDH1A1 inh 19µM
Nc1cccc2ccccc12	HPGD block inconclusive, ALDH1A1 inh inconclusive (no result: LMNA splice mod, PNC assembly inh)
Cc1cccc(N2C(=O)NC(=O)C3(Cc4cc(C)ccc4N(C)C3)C2=O)c1 (stereo unspecified)	ALDH1A1 inh 8.91µM (no result: HPGD block)
CN1CCN(c2ccc(/C=C3\C(=O)NC(=S)N(c4cccc(Br)c4)C3=O)o2)CC1	PNC assembly inh inconclusive, ALDH1A1 inh inconclusive
CSc1ncc(/C=C2/C(=O)NC(=O)N(c3ccc(C(C)C)cc3)C2=O)cn1	HPGD block inconclusive, ALDH1A1 inh 14µM
O=C(O)c1cccc([As]=[As]c2cccc(C(=O)O)c2)c1 (stereo unspecified)	none (no result: LMNA splice mod, PNC assembly inh)
CCOC(OCC)P(=O)(O)CCCN	none (no result: LMNA splice mod, PNC assembly inh)
CCCCCCCCCCCCCCC[C@@H](O)[C@@H](N)COP(=O)(O)O	none (no result: LMNA splice mod, PNC assembly inh)
CN1C(=O)C(Cc2ccsc2)C(=O)N(C)C1=O	ALDH1A1 inh 12.6µM
CC(=NCCCO)c1c(O)n(Cc2ccccc2)c(=O)[nH]c1=O	PNC assembly inh inconclusive, HPGD block inconclusive, ALDH1A1 inh inconclusive
CC(=Nc1c(C)n(C)n(-c2ccccc2)c1=O)c1c(O)n(Cc2ccccc2)c(=O)[nH]c1=O	HPGD block 20µM
CCCCOC(=O)CCN1C(=O)/C(=C2\SC(=S)N(CCC(=O)OCCCC)C2=O)SC1=S	PNC assembly inh inconclusive, ALDH1A1 inh 14µM
C/C(=N\Nc1ccccc1)c1c(O)n(Cc2ccccc2)c(=O)[nH]c1=O	HPGD block 28µM
C=C(Cl)CCl	ALDH1A1 inh 20µM (no result: LMNA splice mod, PNC assembly inh)
Nc1c(C(=O)NC2CCCC2)c2nc3ccccc3nc2n1CC1CCCO1 (stereo unspecified)	PNC assembly inh inconclusive (no result: HPGD block)
CCc1cccc(C)c1N(C(=O)CCl)C(C)COC (stereo unspecified)	LMNA splice mod inconclusive (no result: PNC assembly inh)
COC(=O)CC1=C(C(=O)OC)C2(C(=O)Nc3c(C)cccc32)C(C#N)=C(N)O1 (stereo unspecified)	ALDH1A1 inh 10µM
CCCCC1C(=O)NC(=S)NC1=O	HPGD block 12.6µM, ALDH1A1 inh 31.6µM
c1cnc(N2CC3(CCNCC3)C2)nc1	HPGD block inconclusive, ALDH1A1 inh inconclusive (no result: LMNA splice mod, PNC assembly inh)
c1ccc(CN2CCC3(CCNCC3)CC2)cc1	ALDH1A1 inh inconclusive (no result: LMNA splice mod, PNC assembly inh)
CCOC(=O)c1ccc(-n2c(N)c(C(=O)NCC3CCCO3)sc2=S)cc1 (stereo unspecified)	LMNA splice mod inconclusive, PNC assembly inh inconclusive, HPGD block 7.9µM, ALDH1A1 inh 4µM
C=C(C)CCl	none (no result: LMNA splice mod, PNC assembly inh)
